Measurements published in PubChem BioAssay (NCI).
The panel holds about 83,000 compounds, 20% with a hit somewhere; the sample as a whole holds those more often.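 The endpoint reported here, percent growth, reads 100 for growth as untreated, 0 for no net growth and -100 for all cells dead.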 A number with no mark means an inactive call. Calls of active or inactive are those of the source. Rule for the calls: active = growth percent below 10; inactive = the rest.

How the values were obtained:
Experiment in all cases: NCI-60 one-dose screen, 48 h (100 = growth as untreated, 0 = no growth, -100 = all killed)
Settings in all cases: 10 µM unless noted
[1] = tested on: DU-145 prostate
[2] = tested on: K-562 leukemia
[3] = tested on: MALME-3M melanoma
[4] = tested on: MDA-MB-231 breast
[5] = tested on: RXF 393 renal
[6] = tested on: SF-268 CNS
[7] = tested on: SF-295 CNS
[8] = tested on: SF-539 CNS
[9] = tested on: UACC-257 melanoma
[10] = tested on: M14 melanoma

SMILES | growth [1] | growth [2] | growth [3] | growth [4] | growth [5] | growth [6] | growth [7] | growth [8] | growth [9] | growth [10]
COC(=O)CNC(=O)[C@@H](OC)[C@@H]1Cc2cc3cc(OC4CC(OC5CC(O)C(O)C(C)O5)C(O)C(C)O4)c(C)c(O)c3c(O)c2C(=O)[C@H]1OC1CC(OC2CC(OC3CC(C)(O)C(O)C(C)O3)C(O)C(C)O2)C(O)C(C)O1 (stereo not given in full) | 17.2% | 10.2% | -35.3% (active) | 21.5% | -75.4% (active) | 21.1% | 6.85% (active) | -28.7% (active) | 6.03% (active) | -32.1% (active)
CNC(=O)c1cc(Oc2cccc3nc(Nc4ccc(Cl)c(F)c4)ccc23)ccn1 | 71.3% | 83.8% | 1.36% (active) | 73.5% | 8.19% (active) | 55.4% | 51.5% | 41.1% | 74.5% | 80.2%
O=C(O)c1ccc(Nc2ncc3c(n2)-c2ccc(Cl)cc2C(c2c(F)cccc2F)=NC3)cc1 | 72.1% | 23.3% | 76.5% | 51.7% | 43.8% | 52.6% | 39.3% | 59.4% | 46.4% | 57.5%
CN(C)C[C@@H]1CCn2cc(c3ccccc32)C2=C(C(=O)NC2=O)c2cn(c3ccccc23)CCO1 | 13.2% | -58.7% (active) | -70.5% (active) | -35.8% (active) | -72.9% (active) | 36.6% | 21% | -93.2% (active) | -20.1% (active) | 3.4% (active)
COc1ccc(Nc2ncccc2NC(=O)c2cn(Cc3cccc(Oc4ccccc4)c3)nn2)cc1 | 93.4% | 73.8% | 85.8% | 87.1% | 79.6% | 82.3% | 92.8% | 95.1% | 93% | 95.9%
COc1ccc(-c2cc3c(C)nc(N)nc3n(C3CCC(OCCO)CC3)c2=O)cn1 (stereo not given) | 7.64% (active) | 24% | -34% (active) | 5.08% (active) | -50.9% (active) | 4.36% (active) | -57.7% (active) | -62.4% (active) | -35.9% (active) | 0.206% (active)
COc1cc(F)c(F)c(Nc2ccc(I)cc2F)c1NS(=O)(=O)C1(C[C@H](O)CO)CC1 | 51.2% | 21.9% | 0.42% (active) | 23% | -2.17% (active) | 52.9% | 59.9% | 53.5% | -12.7% (active) | 7.68% (active)
Cc1ccc(NC(=O)c2ccc(CN3CCN(C)CC3)cc2)cc1Nc1nc(-c2cccnc2)cs1 | 76.5% | 3.08% (active) | -9.2% (active) | 33.8% | 32.9% | 70.8% | 3.18% (active) | -81.5% (active) | 17% | 35.5%
